# The source made the active and inactive calls. The calls were made as follows: active = hit-call score of the fitted dose curve at least 0.9, where 1 is the maximum; inactive = score below 0.9.
# Target: Voltage-dependent L-type calcium channel subunit alpha-1C (Rattus norvegicus) (UniProt P22002)
# Assay: ERF_FR_IC_rCACNA1C_Dihydropyridine: Eurofins (ERF) Calcium Ion Channel Binding (Dihydropyridine Site) LeadHunter Assay for rat Cav1.2 (L-type), conducted at France lab site
# Protocol: ERF_FR_IC_rCACNA1C_Dihydropyridine is a biochemical, single-readout assay that uses extracted gene-proteins in a cell-free assay. Measurements were taken 1.5 hour after chemical dosing in a 96-well plate. See Cav1.2 (L-type) Rat Calcium Ion Channel Binding (Dihydropyridine Site) Assay, Cerep.ERF_FR_IC_rCACNA1C_Dihydropyridine is an assay component calculated from the ERF_FR_IC_rCACNA1C_Dihydropyridine assay. It is designed to measure radioligand binding using a type of binding reporter as detected by scintillation counting with radiometry technology.Data from the assay component ERF_FR_IC_rCACNA1C_Dihydropyridine was analyzed at the assay endpoint, ERF_FR_IC_rCACNA1C_Dihydropyridine, in the positive analysis fitting direction relative to DMSO as the negative control and baseline of activity. Using a type of binding reporter, loss-of-signal activity can be used to understand changes in binding as they relate to gene CACNA1C. To generalize the intended target to other relatable targets, this assay endpoint is annotated to the ion channel intended target family, where the subfamily is voltage gated (Calcium).
# Rat brain cells are incubated for 90 minutes at room temprature with [3H]nitrendipine (0.25 nM) ligand and Nitrendipine as control inhibitor. Test Sample Requirements: Minimum for 1) Screen: 60 ul of 10 mM stock -OR- 1 mg (pre-weighed) for 10 uM final testing. […]
# Sequence of Voltage-dependent L-type calcium channel subunit alpha-1C (Rattus norvegicus) (P22002 whole entry, looked up): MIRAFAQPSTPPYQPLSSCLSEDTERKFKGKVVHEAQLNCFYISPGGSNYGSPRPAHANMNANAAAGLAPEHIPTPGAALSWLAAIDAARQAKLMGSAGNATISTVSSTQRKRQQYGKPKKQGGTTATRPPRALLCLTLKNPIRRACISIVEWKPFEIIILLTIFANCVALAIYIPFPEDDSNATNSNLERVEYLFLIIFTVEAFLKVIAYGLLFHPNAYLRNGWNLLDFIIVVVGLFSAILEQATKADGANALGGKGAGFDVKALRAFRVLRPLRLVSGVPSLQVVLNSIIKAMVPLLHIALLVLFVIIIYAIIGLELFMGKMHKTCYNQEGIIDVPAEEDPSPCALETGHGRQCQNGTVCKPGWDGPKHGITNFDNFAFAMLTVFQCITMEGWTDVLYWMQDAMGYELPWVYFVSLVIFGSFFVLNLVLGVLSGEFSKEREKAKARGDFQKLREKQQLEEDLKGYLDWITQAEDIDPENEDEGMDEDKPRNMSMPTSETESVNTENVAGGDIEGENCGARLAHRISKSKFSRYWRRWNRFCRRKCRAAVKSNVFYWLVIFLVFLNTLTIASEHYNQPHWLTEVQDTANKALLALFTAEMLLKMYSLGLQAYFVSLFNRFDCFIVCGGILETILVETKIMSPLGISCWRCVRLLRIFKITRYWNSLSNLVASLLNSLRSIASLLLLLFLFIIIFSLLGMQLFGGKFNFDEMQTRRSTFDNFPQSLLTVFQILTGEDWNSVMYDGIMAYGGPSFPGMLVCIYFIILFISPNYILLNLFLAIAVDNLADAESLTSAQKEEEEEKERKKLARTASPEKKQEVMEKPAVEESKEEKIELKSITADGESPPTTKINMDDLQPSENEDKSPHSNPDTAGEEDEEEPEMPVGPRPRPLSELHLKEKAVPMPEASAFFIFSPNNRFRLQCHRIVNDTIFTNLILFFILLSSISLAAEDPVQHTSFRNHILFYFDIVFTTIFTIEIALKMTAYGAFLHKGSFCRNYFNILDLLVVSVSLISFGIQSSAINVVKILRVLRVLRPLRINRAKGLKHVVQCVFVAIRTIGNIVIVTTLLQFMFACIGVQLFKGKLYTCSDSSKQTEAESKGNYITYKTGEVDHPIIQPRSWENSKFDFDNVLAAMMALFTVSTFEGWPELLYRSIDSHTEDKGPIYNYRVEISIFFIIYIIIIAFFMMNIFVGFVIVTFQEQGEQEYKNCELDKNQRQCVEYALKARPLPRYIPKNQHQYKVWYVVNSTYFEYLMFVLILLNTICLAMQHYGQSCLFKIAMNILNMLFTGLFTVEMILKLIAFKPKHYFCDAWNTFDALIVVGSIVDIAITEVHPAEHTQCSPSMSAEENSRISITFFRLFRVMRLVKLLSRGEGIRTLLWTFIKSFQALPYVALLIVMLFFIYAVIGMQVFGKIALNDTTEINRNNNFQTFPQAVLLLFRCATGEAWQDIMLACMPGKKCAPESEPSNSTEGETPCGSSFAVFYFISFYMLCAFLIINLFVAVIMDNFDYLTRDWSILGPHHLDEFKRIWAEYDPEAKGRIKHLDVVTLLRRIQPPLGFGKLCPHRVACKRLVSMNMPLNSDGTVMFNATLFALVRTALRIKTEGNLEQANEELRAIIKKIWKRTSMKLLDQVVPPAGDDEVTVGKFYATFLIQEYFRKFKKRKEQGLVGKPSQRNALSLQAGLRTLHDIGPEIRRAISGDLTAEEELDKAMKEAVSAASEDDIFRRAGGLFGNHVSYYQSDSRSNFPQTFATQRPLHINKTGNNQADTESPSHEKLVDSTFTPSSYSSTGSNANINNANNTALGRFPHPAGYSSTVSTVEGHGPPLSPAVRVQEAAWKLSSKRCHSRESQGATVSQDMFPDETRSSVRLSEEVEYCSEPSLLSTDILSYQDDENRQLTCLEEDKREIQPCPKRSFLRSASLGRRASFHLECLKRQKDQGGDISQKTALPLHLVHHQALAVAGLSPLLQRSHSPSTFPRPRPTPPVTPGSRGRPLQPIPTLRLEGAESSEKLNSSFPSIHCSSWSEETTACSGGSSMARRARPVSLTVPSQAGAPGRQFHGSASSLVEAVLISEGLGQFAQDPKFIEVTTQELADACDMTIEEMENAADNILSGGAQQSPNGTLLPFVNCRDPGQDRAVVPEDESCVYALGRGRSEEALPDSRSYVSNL
smiles,measurement,value
COc1cc(CCC(=O)CC(=O)CCc2ccc(O)c(OC)c2)ccc1O,AC50,3.16 µM (active)

# Source: PubChem BioAssay AID2284172 (EPA ToxCast)
